An excerpt weighted towards active compounds, which were near 14% of everything screened.
Marburg entry inh: qHTS for inhibitors of binding or entry into cells for Marburg Virus | Marburg virus pseudotyped entry inhibition, cell reporter | Potency, µM (highest dose often 37.8 µM), for the others: at the top dose activity change, negative = inhibition, actives largely listed as inhibitors | hit rate 1.8% among 300,000; calls by dose curve; tested in HEK293 cells; further: potency means the concentration at half of the fitted maximal effect
Lassa entry inh: qHTS for Inhibitors of binding or entry into cells for Lassa Virus; Lassa virus pseudotype entry inhibition, cell reporter; Potency, µM (top dose mostly 37.9 µM), inactives show top-dose activity change, negative = inhibition, hits mostly inhibitors; hit rate 1.2% among 300,000; calls by dose curve; tested in HEK293 cells; further: potency means the concentration at half of the fitted maximal effect; nearly all actives have a fitted effect of over 50% in size
Pf growth 48h: Primary qHTS for delayed death inhibitors of the malarial parasite plastid, 48 hour incubation | Potency, µM (doses to about 28.7 µM), inactives show at the highest dose activity change, negative = inhibition, usual class: inhibitors | hit rate 5.9% among 310,000 | AID 504832, 2011 | P. falciparum luciferase growth in erythrocytes, 48 h; further: potency means the concentration at half of the fitted maximal effect
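Here the parasites carry a stable luciferase gene and grow inside erythrocytes in Albumax-based RPMI medium with compound for one erythrocytic cycle. Activity is scored as loss of luminescent signal.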
Pf growth 96h: Primary qHTS for delayed death inhibitors of the malarial parasite plastid, 96 hour incubation; hit rate 6.9% among 320,000; Potency, µM (doses to about 28.7 µM), without a hit: at the top dose activity change, negative = inhibition, hits mostly inhibitors; P. falciparum luciferase reporter growth, 96 h; further: potency means the concentration at half of the fitted maximal effect
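Parasite growth measured via integrated firefly luciferase reporter in P. falciparum. Infected erythrocytes at 2% hematocrit, 0.05% parasitemia final were treated 96 hours at 37 C under 5% CO2, and luminescence was read.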
HCMV inh: qHTS Assay for inhibitors of the human cytomegalovirus (HCMV); HFF cells, HCMV-luciferase reporter, 72 h; hits give low values; activity change, negative = inhibition, % at 57.5 µM; hit rate 4.5% among 410,000; in the data active means activity change below about -60%; inconclusive means no clear call, values can overlap the other calls; inactive means above about -39%
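Compounds were evaluated in HFFs infected with an HCMV luciferase reporter virus (MOI 1 PFU/cell). Luciferase in lysates collected 72 h post infection served as the replication measure.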
HCV inh: qHTS Assay for Inhibitors of Hepatitis C Virus (HCV); Huh7.5.1 HCVcc-Cre infection, luciferase reporter, 44 h; Potency, µM (doses to about 41.8 µM), for inactives: at the top dose activity change, negative = inhibition, actives largely listed as inhibitors; hit rate 3.4% among 340,000; further: potency means the concentration at half of the fitted maximal effect
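Whole-lifecycle infectious HCVcc-Cre system; cells 1,000/well, compound then virus (~0.5 moi) added 4 h after plating, 44 h culture. Luciferase read 15 sec following 15 min substrate incubation, room temp.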
An asterisk follows results filed as active; [ ] = dose if it differs, or a comment. Unless noted, the call rests on the fitted dose curve; in most records, active means well fitted inhibition curve with a large enough effect; inconclusive means small, poorly fitted or top-dose-only effect, or another doubt; inactive means no such curve, though single readings can be large or run the other way. On the % scale 0 is the no-effect control and ±100 the full control effect.

`COCCNC(=O)C1CC(c2cccc(OC)c2)=NO1` (stereo not given) gave Marburg entry inh inconclusive, Lassa entry inh 2%, Pf growth 48h 17%, Pf growth 96h -20%, HCMV inh 21 and HCV inh 17%.
For Cc1c(C(=O)N2CCc3ccccc32)oc2ccccc12 the results were Marburg entry inh inconclusive, Lassa entry inh -18%, Pf growth 48h 190%, Pf growth 96h 8%, HCMV inh 26 and HCV inh inconclusive.
Screening CNS(=O)(=O)c1cc(-c2nnc(Nc3ccc(NC(C)=O)cc3)c3ccccc23)ccc1C returned Marburg entry inh inconclusive, Lassa entry inh -4%, Pf growth 48h 10µM*, Pf growth 96h inconclusive, HCMV inh -66* and HCV inh -29%.
For CCOC(=O)N1CCN(C(=O)CSc2nc3nc(C)cc(C)n3n2)CC1 the results were Marburg entry inh 22%, Lassa entry inh 22%, HCMV inh 22 and HCV inh 34%.
CCCCN(C)CCNC(=O)Cn1ncc2c3ccccc3n(CCC)c2c1=O was read as Lassa entry inh 5%[46.1 µM] and HCMV inh -30.
`CCOc1ccccc1NC(=O)c1sc2nc(-c3ccc(OC)cc3)ccc2c1N` gave Marburg entry inh inconclusive, Lassa entry inh inconclusive and HCMV inh -95*.
Screening Cc1cccc(NCc2cc(Cl)ccc2O)n1 returned Marburg entry inh -7%, Lassa entry inh -9%, Pf growth 48h 6.6µM*, Pf growth 96h -14%, HCMV inh 8 and HCV inh 0%.
For Cc1cc(C)nc(N2CCC(C(=O)Nc3ccc(Oc4ccccc4)cc3)CC2)n1 the results were Marburg entry inh 1%, Lassa entry inh 1%, Pf growth 48h -8%, Pf growth 96h 12µM*, HCMV inh -17 and HCV inh inconclusive.
For COCCn1cnnc1SCC(=O)Nc1cccc(S(=O)(=O)N(C)c2ccccc2)c1 the results were Marburg entry inh 8%[46.1 µM], Lassa entry inh 21%[46.1 µM], Pf growth 48h inconclusive, Pf growth 96h inconclusive, HCMV inh -25 and HCV inh -3%.
`CN1CCN(CC(=O)Nc2ccc(Cl)cc2Cl)CC1` gave Marburg entry inh 16%, Lassa entry inh 0%, Pf growth 48h 15%, Pf growth 96h 9.3µM*, HCMV inh 48 and HCV inh inconclusive.
Screening CCOc1cc(/C=C2\C(=O)N(CCc3ccc(OC)c(OC)c3)C(C)=C2C(=O)OC)ccc1O returned Marburg entry inh 17%, Lassa entry inh -6%, Pf growth 48h 12µM*, Pf growth 96h inconclusive, HCMV inh -22 and HCV inh -1%.
For COc1ccc(-n2c(SCC(=O)NCC3CCCO3)nc3ccccc3c2=O)cc1Cl (stereo not given) the results were HCMV inh -67*.
For CCOC(=O)CN(C(=O)CSc1nnc(CNc2ccc(F)cc2)n1CC)c1ccc(F)cc1 the results were Marburg entry inh inconclusive, Lassa entry inh -14%, Pf growth 48h inconclusive, HCMV inh 19 and HCV inh -2%.
NC(=O)c1ncn([C@@H]2O[C@H](CNCc3cc(Cl)ccc3OCc3ccc(Cl)cc3)[C@@H](O)[C@H]2O)n1 was read as HCMV inh -21 and HCV inh 8%.
`N#C/C(=C\c1c(F)cccc1Cl)C(=O)NC1CC1` gave Marburg entry inh -23%[46.1 µM], Lassa entry inh -12%[46.1 µM], Pf growth 48h -16%, Pf growth 96h 13µM*, HCMV inh -4 and HCV inh -1%.
`OCCOCCn1c(-c2ccccc2)nc(=S)c2c1CCCC2` gave Pf growth 96h 10µM*, HCMV inh -9 and HCV inh 16%.

Screening data: PubChem, National Center for Advancing Translational Sciences (NCATS)
